Assay results from the supplement of paper PMC11537057.
Counter-ions that a name gives are not always drawn. ± gives the standard deviation of the averaged measurements. The full ranking holds about 1,700 compounds; the median of “cell number in HSV-1-infected wells relative to infected DMSO wells (H2B-RFP signal)” is about 100, and the highest 2% start at about 140. The sample as a whole holds a higher share of the highest values than the screen did.

Each compound was assayed on A549 infected with HSV-1 (assay: cell number in HSV-1-infected wells relative to infected DMSO wells (H2B-RFP signal); higher = more surviving cells (uninfected or antiviral-protected wells give about 200%; low = toxicity)). Settings: 10 µM; 48 h; MOI: 0.1.
Procedure: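 Selleck FDA-approved library (L1300) screened in duplicate at 10 µM on A549 H2B-mRuby cells in 384-well plates, infected with HSV-1 strain 17 YFP-ICP4 at MOI 0.1 one hour before drug addition. Imaged after 2 days at 37°C. Cell growth (H2B-RFP) and infection (ICP4-YFP) are expressed as % of DMSO-treated wells. Hits: growth >90% and infection <20% of DMSO.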
In the case of `Cn1nnc(-c2ccc(-c3ccc(N4C[C@H](CO)OC4=O)cc3F)cn2)n1` [Tedizolid], the “cell number in HSV-1-infected wells” value is reported as 104 ± 5.8%.
In the case of `CCCCCCCCCCCCCCCC(=O)O[C@@H]1[C@@H](O)[C@@H](O)[C@@H]([C@H](NC(=O)[C@@H]2C[C@@H](CCC)CN2C)[C@H](C)Cl)O[C@@H]1SC` [Clindamycin palmitate HCl], the “cell number in HSV-1-infected wells” value is reported as 85.3 ± 3.2%.
`Cc1cc(-c2ccccc2)nnc1NCCN1CCOCC1` [Minaprine dihydrochloride] was tested, and the “cell number in HSV-1-infected wells” value was 94.3 ± 12%.
For `CN1CCC(=C2c3ccccc3CCn3c(C=O)cnc32)CC1` [Alcaftadine], the “cell number in HSV-1-infected wells” value was 127.9 ± 0.97%.
In the case of `Cc1ccccc1-c1cc(N2CCN(C)CC2)ncc1N(C)C(=O)C(C)(C)c1cc(C(F)(F)F)cc(C(F)(F)F)c1` [Netupitant], the “cell number in HSV-1-infected wells” value is reported as 146 ± 30%.
`CCOC(=O)CCC(=O)O[C@H]1[C@H](O[C@@H]2[C@@H](C)[C@H](O[C@H]3C[C@@](C)(OC)[C@@H](O)[C@H](C)O3)[C@@H](C)C(=O)O[C@H](CC)[C@@](C)(O)[C@H](O)[C@@H](C)C(=O)[C@H](C)C[C@@]2(C)O)O[C@H](C)C[C@@H]1N(C)C` [Erythromycin Ethylsuccinate] was tested, and the “cell number in HSV-1-infected wells” value was 118 ± 17%.
For `C[C@@H](O)[C@@H]1NC(=O)[C@H](CCCCN)NC(=O)[C@@H](Cc2c[nH]c3ccccc23)NC(=O)[C@H](Cc2ccccc2)NC(=O)[C@@H](NC(=O)[C@H](N)Cc2ccccc2)CSSC[C@@H](C(=O)N[C@H](CO)[C@@H](C)O)NC1=O` [Octreotide Acetate], the “cell number in HSV-1-infected wells” value was 96.3 ± 13%.
For `CC(O)C(=O)O.N` (stereo not given) [Ammonium lactate], the “cell number in HSV-1-infected wells” value was 91.3 ± 9.4%.
With `CCn1c(=O)c(-c2cc[nH]n2)cc2c(C)nc(N)nc21` the “cell number in HSV-1-infected wells” value was 79.6 ± 6.9%.
For `CC1(C)S[C@@H]2[C@H](NC(=O)[C@H](N)c3ccccc3)C(=O)N2[C@H]1C(=O)OCOC(=O)[C@@H]1N2C(=O)C[C@H]2S(=O)(=O)C1(C)C` [Sultamicillin], the “cell number in HSV-1-infected wells” value was 104 ± 5.9%.
In the case of `COc1cc(S(=O)(=O)O)ccc1O` [Sulfogaiacol], the “cell number in HSV-1-infected wells” value is reported as 98.6 ± 40%.
`O=C(Nc1nc2cccc(-c3ccc(CN4CCS(=O)(=O)CC4)cc3)n2n1)C1CC1` [Filgotinib (GLPG0634)] was tested, and the “cell number in HSV-1-infected wells” value was 76.8 ± 6.2%.
With `O=c1[nH]cnc2c1ncn2[C@H]1CC[C@@H](CO)O1` [Didanosine] the “cell number in HSV-1-infected wells” value was 99.6 ± 8.7%.
With `Nc1nc2c(ncn2COC(CO)CO)c(=O)[nH]1` [Ganciclovir] the “cell number in HSV-1-infected wells” value was 192.4 ± 0.4%.
With `C=C1[C@H](CO)[C@@H](O)C[C@@H]1n1cnc2c(=O)[nH]c(N)nc21` [Entecavir] the “cell number in HSV-1-infected wells” value was 130 ± 39%.
With `Nc1nc2c(ncn2COCCO)c(=O)[nH]1` [Aciclovir] the “cell number in HSV-1-infected wells” value was 225 ± 2.6%.
In the case of `CC(C)[C@H](N)C(=O)OCCOCn1cnc2c(=O)nc(N)[nH]c21` [Valaciclovir HCl], the “cell number in HSV-1-infected wells” value is reported as 167 ± 22%.
With `C=C1[C@H](CO)[C@@H](O)C[C@@H]1n1cnc2c(=O)[nH]c(N)nc21` [Entecavir Hydrate] the “cell number in HSV-1-infected wells” value was 150 ± 12%.
For `O=c1[nH]cnc2c1ncn2[C@@H]1O[C@H](CO)[C@@H](O)[C@H]1O` [Inosine], the “cell number in HSV-1-infected wells” value was 126 ± 7.8%.
In the case of `CS(=O)(=O)Nc1cc2occ(NC=O)c(=O)c2cc1Oc1ccccc1` [Iguratimod], the “cell number in HSV-1-infected wells” value is reported as 108 ± 15%.
`CC(C)OC(=O)CCC/C=C\C[C@@H]1[C@@H](/C=C/[C@@H](O)COc2cccc(C(F)(F)F)c2)[C@H](O)C[C@@H]1O` [Travoprost] was tested, and the “cell number in HSV-1-infected wells” value was 39.8 ± 12%.
In the case of `C[C@@H](O)[C@H]1C(=O)N2C(C(=O)[O-])=C(SC3Cn4cnc[n+]4C3)[C@H](C)[C@H]12` (stereo not given in full) [Biapenem], the “cell number in HSV-1-infected wells” value is reported as 91.1 ± 10%.
With `O=C(O)C(=O)O.[NH-][C@@H]1CCCC[C@H]1[NH-].[Pt+2]` [Oxaliplatin] the “cell number in HSV-1-infected wells” value was 64.1 ± 10%.
In the case of `Clc1ccc2c(c1)CCc1cccnc1C2=C1CCNCC1` [Desloratadine], the “cell number in HSV-1-infected wells” value is reported as 116 ± 6.4%.
For `C[C@H](CCC(=O)O)[C@H]1CC[C@H]2[C@@H]3C(=O)C[C@@H]4CC(=O)CC[C@]4(C)[C@H]3CC(=O)[C@]12C` [Dehydrocholic acid], the “cell number in HSV-1-infected wells” value was 89.8 ± 1.7%.
In the case of `COc1cc2c(cc1Cc1cccc(Cl)c1F)c(=O)c(C(=O)O)cn2[C@H](CO)C(C)C` [Elvitegravir (GS-9137, JTK-303)], the “cell number in HSV-1-infected wells” value is reported as 105 ± 10%.
In the case of `CCCc1ncc(C[n+]2ccccc2C)c(N)n1` [Amprolium HCl], the “cell number in HSV-1-infected wells” value is reported as 105 ± 10%.
With `CC[C@H](C)[C@H](NC(=O)[C@@H]1CCCN1C(=O)CNC(=O)[C@H](Cc1ccccc1)NC(=O)[C@H](CC(N)=O)NC(=O)[C@H](CC(N)=O)NC(=O)[C@H](CO)NC(=O)[C@H](CO)NC(=O)[C@H](Cc1c[nH]cn1)NC(=O)[C@@H](NC(=O)[C@H](CC(C)C)NC(=O)[C@H](Cc1ccccc1)NC(=O)[C@H](CC(N)=O)NC(=O)[C@H](C)NC(=O)[C@H](CC(C)C)NC(=O)[C@H](CCCNC(=N)N)NC(=O)[C@H](CCC(N)=O)NC(=O)[C@@H](NC(=O)[C@H](C)NC(=O)[C@@H]1CSSC[C@H](NC(=O)[C@@H](N)CCCCN)C(=O)N[C@@H](CC(N)=O)C(=O)N[C@@H]([C@@H](C)O)C(=O)N[C@@H](C)C(=O)N[C@@H]([C@@H](C)O)C(=O)N1)[C@@H](C)O)C(C)C)C(=O)N[C@@H](CC(C)C)C(=O)N1CCC[C@H]1C(=O)N1CCC[C@H]1C(=O)N[C@H](C(=O)N[C@@H](CC(N)=O)C(=O)N[C@H](C(=O)NCC(=O)N[C@@H](CO)C(=O)N[C@@H](CC(N)=O)C(=O)N[C@H](C(=O)N[C@@H](Cc1ccc(O)cc1)C(N)=O)[C@@H](C)O)C(C)C)[C@@H](C)O` [Pramlintide Acetate] the “cell number in HSV-1-infected wells” value was 134 ± 20%.
For `CC(C)[C@H](N)C(=O)OCC(CO)OCn1cnc2c(=O)[nH]c(N)nc21` (stereo not given in full) [Valganciclovir HCl], the “cell number in HSV-1-infected wells” value was 207 ± 2.2%.
With `O=C(O)c1cccc(-c2noc(-c3ccccc3F)n2)c1` [Ataluren (PTC124)] the “cell number in HSV-1-infected wells” value was 116 ± 9.6%.
In the case of `CN(C)CCOC(c1ccccc1)c1ccccc1` [Diphenhydramine HCl], the “cell number in HSV-1-infected wells” value is reported as 102 ± 25%.
For `CN(C)CCC(c1ccc(Cl)cc1)c1ccccn1` (stereo not given) [Chlorpheniramine Maleate], the “cell number in HSV-1-infected wells” value was 94.3 ± 16%.
For `CN(C)CCOC(c1ccc(Cl)cc1)c1ccccn1` (stereo not given) [CarbinoxaMine Maleate], the “cell number in HSV-1-infected wells” value was 148 ± 27%.
`CC1(C)S[C@@H]2[C@H](NC(=O)[C@H](C(=O)O)c3ccsc3)C(=O)N2[C@H]1C(=O)O` [Ticarcillin sodium] was tested, and the “cell number in HSV-1-infected wells” value was 95.4 ± 22%.
For `CC(C)(C)c1cc(C(C)(C)C)c(NC(=O)c2c[nH]c3ccccc3c2=O)cc1O` [Ivacaftor (VX-770)], the “cell number in HSV-1-infected wells” value was 64.8 ± 7%.
